According to PMC4336329 (PLoS ONE, 2015):
The campaign covered roughly 310,000 compounds. About 14,000 (4.5%) showed an effect of 50% or more. The effect is printed as a negative number. Many of the other results were omitted from the sample, so strong results are more common in it than they were.

biological target: human ether-à-go-go-related gene (hERG) potassium channel (human, UniProt Q12809); assay: primary screen, population patch clamp on CHO cells stably expressing hERG; higher = less effect of the substance
Sequence (Q12809 whole entry, looked up): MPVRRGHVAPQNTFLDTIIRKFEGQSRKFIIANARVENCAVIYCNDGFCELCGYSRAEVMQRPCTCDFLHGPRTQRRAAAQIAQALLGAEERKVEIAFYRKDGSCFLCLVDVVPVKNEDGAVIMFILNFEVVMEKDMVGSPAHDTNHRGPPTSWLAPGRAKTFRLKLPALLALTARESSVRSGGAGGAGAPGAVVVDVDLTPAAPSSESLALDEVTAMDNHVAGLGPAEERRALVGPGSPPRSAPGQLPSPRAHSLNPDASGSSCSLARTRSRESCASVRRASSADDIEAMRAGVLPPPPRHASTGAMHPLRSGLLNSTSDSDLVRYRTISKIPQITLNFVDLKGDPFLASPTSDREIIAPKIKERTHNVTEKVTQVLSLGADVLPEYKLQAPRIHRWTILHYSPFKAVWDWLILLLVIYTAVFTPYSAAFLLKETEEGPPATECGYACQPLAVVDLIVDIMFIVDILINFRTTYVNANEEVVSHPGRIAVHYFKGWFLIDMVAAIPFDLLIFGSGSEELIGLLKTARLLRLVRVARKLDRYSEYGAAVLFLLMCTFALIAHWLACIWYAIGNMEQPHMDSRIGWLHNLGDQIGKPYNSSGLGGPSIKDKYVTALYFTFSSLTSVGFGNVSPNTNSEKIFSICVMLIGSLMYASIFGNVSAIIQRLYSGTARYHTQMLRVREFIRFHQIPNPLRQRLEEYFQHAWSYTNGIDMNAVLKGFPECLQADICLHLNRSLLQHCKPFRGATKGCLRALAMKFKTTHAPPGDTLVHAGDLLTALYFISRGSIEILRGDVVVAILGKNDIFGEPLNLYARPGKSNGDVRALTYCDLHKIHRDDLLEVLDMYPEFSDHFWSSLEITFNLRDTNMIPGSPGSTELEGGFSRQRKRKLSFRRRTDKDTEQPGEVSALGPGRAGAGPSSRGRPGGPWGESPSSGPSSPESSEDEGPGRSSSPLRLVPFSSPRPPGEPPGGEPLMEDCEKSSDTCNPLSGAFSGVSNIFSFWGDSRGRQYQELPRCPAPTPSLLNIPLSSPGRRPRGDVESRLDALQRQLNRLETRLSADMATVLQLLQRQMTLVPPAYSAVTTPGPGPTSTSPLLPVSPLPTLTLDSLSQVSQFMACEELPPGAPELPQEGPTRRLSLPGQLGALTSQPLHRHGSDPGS
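Note: peak tail current of the secondary pulse compared with the same well before compound.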

| SMILES | hERG current change (%, negative = inhibition) at 10uM [%] |
| --- | --- |
| CCOC(=O)C1=C(C)N(CC)C(=S)NC1c1ccc(Cl)cc1 (stereo not shown) | -9.13 |
| CCOc1ccc(N2C(=O)CC(N3CCc4ccccc43)C2=O)cc1 (stereo not shown) | -3.24 |
| O=C(Oc1ccc(/C=N/Nc2nc(N3CCCCC3)nc(N3CCCCC3)n2)cc1)c1ccco1 | -9.1 |
| CCCc1nc(N)c(C#N)c(-c2ccco2)c1CC | 14.3 |
| COc1ccc(NC(=O)CC2SC(=N)N(c3ccccc3)C2=O)c(OC)c1 (stereo not shown) | 29.4 |
| COc1ccc(C(=O)C2CCCN(Cc3ccc4c(c3)OCCO4)C2)cc1F (stereo not shown) | -74.7 |
| CCOC(=O)COc1ccc(S(=O)(=O)NCc2ccco2)cc1 | -1.53 |
| C=CCOC(=O)C1=C[C@@H](c2ccc(Br)cc2)C[C@@H](OCc2ccc(CO)cc2)O1 | -14.7 |
| Cc1cc(C)n(CCCNC(=O)C2CCC(=O)N(CCc3ccc(Cl)cc3)C2)n1 (stereo not shown) | -54.7 |
| Oc1ccc(-c2nc3ccccn3c2NCc2ccc3c(c2)OCO3)cc1 | -45.8 |
| CSc1nc(SC)c2c3c(oc2n1)COC(C)(C)C3 | 7.86 |
| O=C(NCc1ccc2c(c1)OCO2)C1CC(c2ccc(Cl)c(Cl)c2)=NO1 (stereo not shown) | 15 |
| Cc1ccc(S(=O)(=O)N(C)C)cc1NC(=O)COC(=O)Cc1cccs1 | -74.5 |
| CC(C)N1CCc2c(sc(NC(=O)Cc3ccccc3)c2C#N)C1.Cl | -16 |
| CCOC(=O)N1CCN(Cc2nc3cc(NC(=O)C(C)C)ccc3n2CC)CC1 | 14.3 |
| COc1ccc(N2CCCC2)c(NC(=O)COc2ccccc2Cl)c1 | 14.8 |
| COc1ccc(N2CCN(C3CCCN(S(=O)(=O)c4ccccc4)C3)CC2)cc1 (stereo not shown) | -31.1 |
| O=C(CN1C(=O)NC(c2ccccc2)(c2ccccc2)C1=O)NCc1ccccc1 | -31 |
| CN(CCO)CC(O)CN(c1ccccc1)c1ccccc1.Cl (stereo not shown) | -52.1 |
| O=S(=O)(Nc1ccc2c(c1)nc1n2CCN(Cc2ccccc2)C1)c1ccc(Cl)cc1 | -2.38 |

| SMILES | hERG current change (%, negative = inhibition) at 10uM [%] |
| --- | --- |
| COc1ccc(C2c3c(ncn(CCN4CCOCC4)c3=N)Oc3ccc4ccccc4c32)cc1 (stereo not shown) | -47.2 |
| CN(CC(=O)NC1CCCCC1)S(=O)(=O)c1ccc(Br)s1 | 20.1 |
| Cc1ccc(C(=O)NCC(=O)OCC(=O)c2ccc3c(c2)NC(=O)CO3)cc1C | -5.7 |
| Cc1ccc(C)c(NC(=O)C2CCC(C)(C(=O)O)C2(C)C)c1 (stereo not shown) | -18.4 |
| CCOc1ccccc1CN1CCCC(C(=O)c2cc(F)ccc2F)C1 (stereo not shown) | -50.8 |
| CCCCCC(=O)Nc1ccc(N2CCN(CC)CC2)c(Cl)c1 | -71.5 |
| COC(=O)c1cccnc1SCc1ccccc1 | -14.9 |
| Cc1ccc(S(=O)(=O)N2CCN(CC(O)COc3ccccc3)CC2)cc1 (stereo not shown) | -16.2 |
| Cc1ccc(C(=O)N/C(=C\c2cccc([N+](=O)[O-])c2)C(=O)OCN2C(=O)c3ccccc3C2=O)cc1 | -11 |
| CCN1CCN(CCOc2cccc(Cl)c2Cl)CC1.O=C(O)C(=O)O | -3.27 |
| CC1(C)Cc2c(cnn2-c2cccc(F)c2)C(NC(=O)CCc2cnccn2)C1 (stereo not shown) | -28.4 |
| O=C(N/N=C/c1ccc(OC(=O)c2cccs2)cc1)c1ccc(F)cc1 | 10 |
| CN(CC(=O)Nc1ccccc1Cl)C(=O)CN1C(=O)NC(c2ccccc2)(c2ccccc2)C1=O | -66.8 |
| COc1ccccc1CCN1CCCC(CN(C)CC(C)(C)CO)C1 (stereo not shown) | -0.609 |
| COc1cccc(N(CC(=O)NC2CCCCC2)C(=O)CCCC(=O)Nc2ccccn2)c1 | 13.2 |
| O=C(Nc1ccc(S(=O)(=O)N2CCCC2)cc1)c1ccc(Br)o1 | 14.8 |
| O=c1[nH]c2ccccc2n1C1CCN(CCCC(c2ccc(F)cc2)c2ccc(F)cc2)CC1 | -77.6 |
| C=CCNC(=S)N/N=C(\C)c1cccnc1 | 0.787 |
| Cc1cccc(C)c1NC(=O)C[n+]1cc(-c2ccccc2)n2c1CCC2.[Cl-] | 11.3 |
| CC(=O)Nc1ccc(OCC(O)CN2C(C)CCCC2C)cc1.Cl (stereo not shown) | 19.1 |

| SMILES | hERG current change (%, negative = inhibition) at 10uM [%] |
| --- | --- |
| O=C(CCCCl)NC1=NN(c2ccccc2)C(=O)C1 | -4.99 |
| O=C(Nc1cccc(Cl)c1)N1CCCC1 | 5.7 |
| O=C1C(NS(=O)(=O)c2cccs2)=C(N2CCOCC2)C(=O)c2ccccc21 | -40.8 |
| Cc1cc(NC(=O)Cn2nnc(-c3ccccc3NC(=O)c3ccccc3F)n2)no1 | 12.5 |
| CCc1ccc(NC(=O)CNC(=O)[C@@H]2Cc3ccccc3CN2)cc1 | -19.9 |
| Cc1ccc(C(C)C)c(OCCCn2ccnc2C)c1.O=C(O)C(=O)O | -63.8 |
| CCOC(=O)N1CCN(Cc2cn3ccccc3n2)CC1.O=C(O)C(=O)O | 21.9 |
| Cc1ccccc1C1c2[nH]c3ccccc3c2CCN1Cc1cccn1-c1ncccn1 (stereo not shown) | -46.3 |
| COCCCNC(=O)C1CCN(C(=O)c2oc3cc4sc(N(C)C)nc4cc3c2C)CC1 | 7.03 |
| CCc1nn(CC(=O)NCCCN(CC)Cc2ccccc2)c(=O)c2cc3sccc3n12 | -50.2 |
| CN(CC(=O)N1CCCc2c1c(=O)oc1ccc(O)cc21)Cc1ccccc1 | -67.4 |
| O=C(CNC(=O)c1ccccc1)Oc1cccc(Cl)c1 | 17.8 |
| CCN1CCCCC(=N/O)/C(=N/O)CCCC1 | 25.5 |
| CCC1C(=O)C(C)(C)C(=O)OC1c1ccc([N+](=O)[O-])cc1 (stereo not shown) | -7.26 |
| CNC(=O)CNC(=O)Nc1ccc(Cl)c(Cl)c1 | 9.11 |
| COc1ccc(-c2cc(C)no2)cc1S(=O)(=O)N1CCCCC1 | 2.3 |
| O=C(CCc1nc2ccccc2[nH]1)N1CCN(C(=O)c2ccco2)CC1 | 6.93 |
| COc1ccc(NC(=O)CSC2=NC(=O)CC(C)=N2)cc1 | 15.1 |
